Bioassay records: PubChem BioAssay, National Center for Advancing Translational Sciences (NCATS)
Pol kappa inh: inhibitors of human DNA polymerase kappa; AID 588579; purified Pol kappa, fluorescent DNA synthesis assay, 10 min; Potency, µM (highest dose often 107 µM), actives largely listed as inhibitors; 400,000 compounds, 0.53% hits; Q9UBT6
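Fluorescent qHTS in 1536-well format: enzyme (10 nM) and compound sat 15 min at room temperature before 50 nM substrate (final) was added. Signal taken at 0 and 10 min; no-enzyme buffer wells were negative controls.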
Pol beta inh-1: blocks human DNA polymerase beta activity. 340,000 compounds, 1.3% hits. Pol beta primer extension/strand displacement, fluorescence kinetic. Potency, µM (titrated, usually from 114 µM), actives largely listed as inhibitors. AID 485314
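Values derive from four-parameter Hill fits of normalized kinetic data: reads at 0 and 10 min following addition of 50 nM substrate to 10 nM Pol beta preincubated 15 min with compound.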
POLI inh: blocks human DNA polymerase iota activity; Potency, µM (titrated, usually from 115 µM), usual class: inhibitors; Pol iota fluorescent replication assay, 10 min; 390,000 compounds, 1% hits
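Fluorescent replication assay read twice, at 0 min and 10 min after adding 50 nM (final) substrate. Enzyme (10 nM) and compounds were first incubated 15 min at room temperature; enzyme-free buffer wells were negative controls.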
PI5P4K alpha inh: blocks human PI5P4K alpha kinase activity | P48426 | 330,000 compounds, 1.2% hits | max response, % | PI5P4Kalpha enzyme, ADP-Glo luminescence, 60 min; active compounds read low | AID 652105; active means max response of -50% or lower; inconclusive means between -30% and -50%; inactive means -30% or higher; further: value at the top dose of about 77 µM
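Enzyme plus substrate dispensed, test compounds pinned in, then ATP (5 microM final) added. After 60 min at RT, ADP-Glo reagent 1 for 45 min and reagent 2 for 30 min preceded luminescence imaging.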
POLH inh: DNA polymerase eta (human) inhibition. Q9Y253. recombinant Pol eta, fluorescent DNA replication assay. Potency, µM (top dose mostly 114 µM), usual class: inhibitors. 390,000 compounds, 1.2% hits. AID 588591
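Pol eta (10 nM) was preincubated with compounds for 15 min at room temperature, after which fluorescent replication substrate (50 nM final) was added to start the reaction. Fluorescence was read kinetically at 0 and 10 min.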
WRN inhibitor: blocks human WRN helicase | WRN helicase unwinding, fluorescent forked duplex, kinetic | Q14191 | Potency, µM (highest dose often 114 µM), usual class: inhibitors | 360,000 compounds, 0.46% hits; further: nearly all actives have a fitted effect of over 55% in size
Target sequence (Q14191 whole entry, looked up): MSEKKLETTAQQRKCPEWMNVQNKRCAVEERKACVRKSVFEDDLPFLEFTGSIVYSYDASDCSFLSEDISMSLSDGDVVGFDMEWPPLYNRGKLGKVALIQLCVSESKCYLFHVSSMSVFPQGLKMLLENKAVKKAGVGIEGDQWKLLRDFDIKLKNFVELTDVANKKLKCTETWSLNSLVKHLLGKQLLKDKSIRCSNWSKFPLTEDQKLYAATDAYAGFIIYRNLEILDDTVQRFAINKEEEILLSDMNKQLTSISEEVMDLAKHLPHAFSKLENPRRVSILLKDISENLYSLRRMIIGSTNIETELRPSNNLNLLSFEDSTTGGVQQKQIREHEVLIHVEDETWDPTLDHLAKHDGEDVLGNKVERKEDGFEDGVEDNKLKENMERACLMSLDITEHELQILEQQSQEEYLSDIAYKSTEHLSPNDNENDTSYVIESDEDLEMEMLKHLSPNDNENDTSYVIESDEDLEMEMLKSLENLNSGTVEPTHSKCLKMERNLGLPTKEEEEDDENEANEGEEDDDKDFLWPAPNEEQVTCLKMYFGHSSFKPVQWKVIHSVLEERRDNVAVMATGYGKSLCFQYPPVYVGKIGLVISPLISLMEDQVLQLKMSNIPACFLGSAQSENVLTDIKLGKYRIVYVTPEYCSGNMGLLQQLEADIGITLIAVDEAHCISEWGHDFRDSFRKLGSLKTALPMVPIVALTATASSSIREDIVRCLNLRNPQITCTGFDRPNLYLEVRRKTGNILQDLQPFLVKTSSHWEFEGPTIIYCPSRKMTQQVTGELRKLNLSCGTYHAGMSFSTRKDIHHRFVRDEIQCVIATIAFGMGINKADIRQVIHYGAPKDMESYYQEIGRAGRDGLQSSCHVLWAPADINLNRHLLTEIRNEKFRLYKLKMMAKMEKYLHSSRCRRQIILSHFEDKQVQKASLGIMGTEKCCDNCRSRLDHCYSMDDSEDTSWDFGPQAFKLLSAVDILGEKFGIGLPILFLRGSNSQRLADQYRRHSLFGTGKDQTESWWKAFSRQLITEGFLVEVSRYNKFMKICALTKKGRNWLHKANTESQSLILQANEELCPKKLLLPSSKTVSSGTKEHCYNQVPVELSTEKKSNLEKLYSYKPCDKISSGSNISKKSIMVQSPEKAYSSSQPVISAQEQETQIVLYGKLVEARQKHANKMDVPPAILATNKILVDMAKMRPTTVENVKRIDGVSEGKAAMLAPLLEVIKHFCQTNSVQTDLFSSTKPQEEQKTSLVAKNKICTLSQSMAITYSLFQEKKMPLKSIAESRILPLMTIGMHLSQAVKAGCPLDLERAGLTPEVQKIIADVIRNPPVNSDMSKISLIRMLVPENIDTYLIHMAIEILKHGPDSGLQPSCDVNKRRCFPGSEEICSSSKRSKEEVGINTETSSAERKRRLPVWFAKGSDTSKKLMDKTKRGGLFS
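Kinetic red-fluorescence monitoring (525/598 nm) tracks WRN helicase activity after 100 nM fluorophore-quencher forked duplex and 2 mM ATP are added to 20 nM enzyme pretreated 15 min at room temperature with compound.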
Pol beta inh-2: Human Pol beta inhibitor hit validation; shares compounds with Pol beta inh-1; Pol beta primer extension/strand displacement, fluorescence kinetic; Potency, µM, hits mostly inhibitors; 250 compounds, 87% hits; AID 540280; calls by dose curve
Klenow inh: inhibits Klenow fragment polymerase in counter-screen. shares compounds with Pol beta inh-1. Klenow exo- polymerase counter-screen, fluorescent DNA substrate. activity change, negative = inhibition, % at 57.1 µM. 250 tested, under 10 active. AID 540300
HIV RT counter: inhibits HIV-1 reverse transcriptase in counter-screen; activity % (negative = inhibition, positive = activation), % at 57.1 µM; HIV-1 RT polymerase activity, counter-screen; 250 tested, under 10 active; shares compounds with Pol beta inh-1; AID 540301
POLB inh gel: validation of human DNA polymerase beta inhibitors | shares compounds with Pol beta inh-1 | radiolabeled primer extension gel assay, phosphorimager | inhibition, % at 10 µM | 110 compounds, 91% hits | AID 540325;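 active means inhibition at 10 µM of 30% or more; inconclusive means no clear call, values can overlap the other calls; inactive means inhibition at 10 µM under 30%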
Large screens that a line does not name were inactive (follow-up assays come after a bar, where shown). In the library only some 2.8% were active in any assay of this set; here they are far more common. Unless noted, the call rests on the fitted dose curve; in most records, active means well fitted curve in the direction sought with a large enough effect; inconclusive means small, poorly fitted or top-dose-only effect, or another doubt; inactive means no such curve, though single readings can be large; an effect the other way counts as inactive or inconclusive.

C=CCN1c2ccccc2[C@]23C[C@@H](C(=O)OC)N(C(=O)c4cccs4)C2=NC(C(=O)OC)=C(C(=O)OC)[C@H]13	POLI inh inconclusive, PI5P4K alpha inh -52
O=C(CCCOc1ccccc1)NNC(=O)c1ccncc1	POLI inh inconclusive (no result: Pol beta inh-1)
Cc1ccc2nc(NC(=O)c3ccc(N4C(=O)CCC4=O)cc3)sc2c1	PI5P4K alpha inh -54.3
CC(C)c1ccc(NS(=O)(=O)c2cc(Br)cc3c2N(C(=O)C2CC2)CC3)cc1	none (no result: PI5P4K alpha inh, WRN inhibitor)
COc1ccc(NS(=O)(=O)c2ccc(O)c(NC(=O)c3ccc(S(=O)(=O)N4CCCCCC4)cc3)c2)cc1	Pol beta inh-1 13µM, POLI inh inconclusive, POLH inh inconclusive | Pol beta inh-2 35 | Klenow inh inactive | HIV RT counter inactive
O=C(O)c1cccc(N/N=C/c2ccc(OC(F)(F)F)cc2)c1	POLI inh inconclusive
Cc1cc(C)c2sc(NC(=O)c3ccc(N4C(=O)CCC4=O)cc3)nc2c1	none
COc1ccc(-c2nn(C)c3sc(C(=O)NCc4ccco4)cc23)cc1OC	Pol beta inh-1 13µM, POLI inh inconclusive, POLH inh inconclusive | Pol beta inh-2 14 | Klenow inh inactive | HIV RT counter inactive
COc1ccc(C(=O)Nc2ccc3c(c2)C(=O)c2ccccc2C3=O)cc1OC	Pol beta inh-1 2.2µM, POLH inh inconclusive | Pol beta inh-2 22 | Klenow inh inactive | HIV RT counter inactive | POLB inh gel 70
COc1ccc(/C=N/NC(=O)c2ccc(Br)o2)cc1Cn1cc([N+](=O)[O-])cn1	none
COc1cccc(C(=O)OCC(=O)NC23CC4CC(CC(C4)C2)C3)c1	none (no result: Pol beta inh-1)
CCc1ccc(CNC(=O)c2c(C)oc3ncn(CC(C)C)c(=O)c23)cc1	none (no result: PI5P4K alpha inh, WRN inhibitor)
Cc1ccccc1NC(=O)c1nc(S(=O)(=O)Cc2ccccc2F)ncc1Cl	none (no result: Pol beta inh-1, PI5P4K alpha inh, POLH inh, WRN inhibitor)
O=C(OCc1cc(=O)n2c(n1)sc1ccccc12)c1ccc2c(=O)n3c(nc2c1)CCC3	Pol kappa inh inconclusive, Pol beta inh-1 10µM, POLI inh inconclusive, PI5P4K alpha inh inconclusive, POLH inh inconclusive | Pol beta inh-2 13 | Klenow inh inactive | HIV RT counter inactive
Cc1ccc(CNC(=O)c2cc(=O)c3cc(C)cc(C)c3o2)cc1	none (no result: PI5P4K alpha inh, WRN inhibitor)
CCSc1nnc(NC(=O)C2Cc3ccccc3CN2S(=O)(=O)CC)s1 (stereo not drawn)	Pol beta inh-1 18µM, POLI inh inconclusive, PI5P4K alpha inh inconclusive, POLH inh 56µM | Pol beta inh-2 28 | Klenow inh inactive | HIV RT counter inactive | POLB inh gel 100
CCOc1ccc(C(=O)/C=C/Nc2ccc(S(=O)(=O)Nc3cc(C)nc(C)n3)cc2)cc1	Pol beta inh-1 8.9µM, POLI inh 40µM, POLH inh inconclusive | Pol beta inh-2 35 | Klenow inh inactive | HIV RT counter inactive | POLB inh gel 69
CCc1ccc([C@@H]2CC=C(C(=O)O)[C@H](c3ccccc3)N2S(=O)(=O)c2ccc(C)cc2)cc1	none (no result: Pol beta inh-1)
O=C(O)COc1ccc(/C=C/c2ccc3cccc([N+](=O)[O-])c3n2)cc1	Pol kappa inh inconclusive, POLI inh inconclusive, POLH inh 20µM
O=C(O)/C=C\c1ccc(O)c(O)c1	none (no result: Pol beta inh-1, POLI inh, PI5P4K alpha inh, POLH inh, WRN inhibitor)
O=c1[nH]c(C(Cl)Cl)nc2sc3c(c12)CCN(Cc1ccccc1)C3	Pol kappa inh inconclusive, Pol beta inh-1 13µM, POLI inh inconclusive, POLH inh 40µM | Pol beta inh-2 16 | Klenow inh inactive | HIV RT counter inactive
CCOc1ccccc1NC(=O)c1nc(SCc2ccccc2F)ncc1Cl	none (no result: Pol beta inh-1, PI5P4K alpha inh, POLH inh, WRN inhibitor)
O=C(CSc1nnnn1-c1ccc(F)cc1)c1ccc(O)c(O)c1	Pol kappa inh inconclusive, Pol beta inh-1 13µM, POLI inh inconclusive, POLH inh inconclusive, WRN inhibitor inconclusive | Pol beta inh-2 7.9 | Klenow inh inactive | HIV RT counter inactive
COc1ccc(-c2ccc3c(N)c(C(=O)c4ccc(OC)c(OC)c4)sc3n2)cc1	POLH inh inconclusive
CCN1CCN(Cc2c(O)ccc3c(=O)c(Oc4ccccc4Cl)c(C(F)(F)F)oc23)CC1	none (no result: PI5P4K alpha inh, WRN inhibitor)
CCCn1c(N)c(C(=O)CSc2nnc(Cc3cccs3)n2C2CC2)c(=O)n(C)c1=O	none (no result: Pol beta inh-1)
Clc1ccc(OCc2nn3c(-c4ccco4)nnc3s2)c(Cl)c1	Pol beta inh-1 7.9µM, POLH inh inconclusive (no result: PI5P4K alpha inh) | Pol beta inh-2 25 | Klenow inh inactive | HIV RT counter inactive | POLB inh gel inconclusive
Cc1cc(C)nc(N/N=C/c2ccccc2)n1	none (no result: PI5P4K alpha inh)
Cc1cccc(C(=O)Nc2scc(-c3ccc(Br)cc3)c2C(=O)O)c1	PI5P4K alpha inh inconclusive, WRN inhibitor inconclusive (no result: Pol beta inh-1)
O=C(COC(=O)C1CC(=O)N(Cc2ccco2)C1)c1ccc(OC(=O)c2ccco2)cc1 (stereo not drawn)	Pol kappa inh 32µM, Pol beta inh-1 7.1µM, POLI inh 18µM, PI5P4K alpha inh -63, POLH inh 3.2µM, WRN inhibitor 35µM | Pol beta inh-2 8.9 | Klenow inh inactive | HIV RT counter inconclusive
Cc1ccc(-n2nnc3c(=O)n(CC(=O)NCc4ccccc4)cnc32)cc1	Pol beta inh-1 10µM | Pol beta inh-2 inconclusive | Klenow inh inactive | HIV RT counter inactive | POLB inh gel 50
COC(=O)c1ccc(CSc2nc3scc(-c4cccs4)c3c(=O)[nH]2)o1	Pol kappa inh inconclusive, Pol beta inh-1 20µM, POLI inh inconclusive, POLH inh inconclusive, WRN inhibitor inconclusive (no result: PI5P4K alpha inh) | Pol beta inh-2 32 | Klenow inh inactive | HIV RT counter inactive | POLB inh gel 98
COc1ccc(/C=C(/C(=O)N2CCCCC2C(=O)O)c2ccc(OC)c(OC)c2)cc1 (stereo not drawn)	POLI inh 79.4µM (no result: Pol beta inh-1)
